An excerpt weighted towards active compounds, which were near 5.6% of everything screened.
PKM2 act – activators of human pyruvate kinase M2; 260,000 compounds, 0.34% hits; P14618; Potency, µM (titrated, usually from 57.5 µM), for inactives: at the top dose activation, actives largely listed as activators; purified PKM2, Kinase-Glo ATP luminescence, activation; response scale: 0% is enzyme alone, no compound; further: potency means the concentration at half of the fitted maximal effect; nearly all actives have a fitted effect of over 55% in size
Target sequence (P14618 whole entry, looked up): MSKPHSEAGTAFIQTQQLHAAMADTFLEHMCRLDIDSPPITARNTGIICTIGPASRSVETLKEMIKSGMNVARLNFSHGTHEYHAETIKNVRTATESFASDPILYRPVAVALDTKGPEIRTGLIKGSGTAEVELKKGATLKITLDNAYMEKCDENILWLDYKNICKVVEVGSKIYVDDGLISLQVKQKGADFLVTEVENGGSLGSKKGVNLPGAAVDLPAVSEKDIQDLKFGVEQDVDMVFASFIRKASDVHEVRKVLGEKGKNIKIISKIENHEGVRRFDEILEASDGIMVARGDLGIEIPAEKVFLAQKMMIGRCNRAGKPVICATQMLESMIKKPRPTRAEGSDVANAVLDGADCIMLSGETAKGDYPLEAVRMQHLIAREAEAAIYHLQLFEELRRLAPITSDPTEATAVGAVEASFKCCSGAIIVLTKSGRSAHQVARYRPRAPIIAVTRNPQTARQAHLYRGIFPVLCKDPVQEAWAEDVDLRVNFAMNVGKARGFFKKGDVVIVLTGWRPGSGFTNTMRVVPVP
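Kinase-Glo luminescence reports ATP generated from ADP (0.1 mM) and PEP (0.5 mM) by purified hPK-M2 after 1 h at room temperature, pH 7.2 imidazole buffer; intermediate enzyme activity allows detecting inhibitors and activators.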
Six1-Eya2 blk – Six1/Eya2 interaction inhibition; AlphaScreen GST-Six1/His-Eya2 binding, biochemical; active compounds read low; AID 651725; 360,000 compounds, 0.56% hits; Q15475+O00167; activity change, % (concentration not given with the values); in the data active means activity change below about -65%; inconclusive means mostly about -30% to -63%
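AlphaScreen luminescence read after one hour at 37 °C in darkness. Pin-transferred compounds met GST-Six1 and His-Eya2 protein (5X stock 250 nM/500 nM) plus glutathione donor and Ni-chelate acceptor beads (5X, 50 ug/mL).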
RORgamma inh – inhibitors of mouse ROR gamma transcriptional activity; Potency, µM (titrated, usually from 53.6 µM), without a hit: at the highest dose activity change, negative = inhibition, usual class: inhibitors; Drosophila S2 Gal4-RORgamma UAS-luciferase reporter, 20 h; AID 2551; 310,000 compounds, 5.4% hits; P51450; further: potency means the concentration at half of the fitted maximal effect; nearly all actives have a fitted effect of over 60% in size
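Stably transfected Drosophila Schneider cells are the test system, with ROR gamma fused to Gal4 and luciferase under UAS control; luminescence is read after 20 hr of 700 uM copper sulfate induction at ambient temperature.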
CtBP-E1A blk – blocks the CtBP interaction with E1A; activity change, % (concentration not given with the values); AlphaScreen GST-E1A/His-CtBP binding, 1536-well; active compounds read low; 340,000 compounds, 0.49% hits; in the data active means activity change below about -65%; inconclusive means mostly about -30% to -63%
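Homogeneous bead-based format: GST-tagged E1A captured on glutathione donor beads, His-tagged CtBP on nickel acceptor beads; compounds precede bead addition by 2 h at 37 °C.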
Gal4-VP16 FLuc – counter-screen for ROR gamma inhibitors: Gal4-VP16 reporter. Drosophila S2 Gal4-VP16 UAS-luciferase, luminescence, 20 h. Potency, µM (doses to about 53.6 µM), without a hit: at the top dose activity, negative = inhibition, most hits filed as inhibitors. 310,000 compounds, 3.5% hits;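 further: Gal4-VP16 expression switched on by copper sulfate through the metallothionein promoter; potency means the concentration at half of the fitted maximal effect; nearly all actives have a fitted effect of over 50% in size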
* marks the source's active call; other numbers are inactive results; [ ] = another dose, or the depositor's remark. Unless noted, the call rests on the fitted dose curve; in most records, active means well fitted curve in the direction sought with a large enough effect; inconclusive means small, poorly fitted or top-dose-only effect, or another doubt; inactive means no such curve, though single readings can be large; an effect the other way counts as inactive or inconclusive. On the % scale 0 is the no-effect control and ±100 the full control effect.

What do the screens show for `COc1ccccc1CNC(=O)CSc1nn2c(=O)c(C(C)(C)C)nnc2s1`?
PKM2 act: 1%; Six1-Eya2 blk: -9; RORgamma inh: 10µM*; Gal4-VP16 FLuc: inconclusive

Results for COc1ccc(-c2csc(NC(=S)NC(=O)c3ccco3)n2)cc1Br ?
Six1-Eya2 blk: 1; RORgamma inh: 7.9µM*; CtBP-E1A blk: 0; Gal4-VP16 FLuc: inconclusive

What do the screens show for `Cc1cc(Cl)ccc1NC(=O)CCC(=O)N/N=C/c1cc([N+](=O)[O-])ccc1O`?
PKM2 act: -16%; Six1-Eya2 blk: inconclusive; RORgamma inh: inconclusive; CtBP-E1A blk: -26; Gal4-VP16 FLuc: -2%

What do the screens show for `NC(=O)C1CCN(C(=S)NCCc2ccccc2)CC1`?
PKM2 act: -4%; Six1-Eya2 blk: 0; RORgamma inh: -29%; CtBP-E1A blk: -3; Gal4-VP16 FLuc: 8%

Results for COc1cc(OC)cc(-c2nc3ccccc3c(=O)n2OC(=O)c2ccc(Br)cc2)c1 ?
PKM2 act: -4%; Six1-Eya2 blk: 3; RORgamma inh: 10µM*; CtBP-E1A blk: -1; Gal4-VP16 FLuc: 11µM*

How did Cc1cc(C(=O)NC(=S)Nc2ccccc2N2CCOCC2)ccc1[N+](=O)[O-] do in these assays?
PKM2 act: 0%; Six1-Eya2 blk: inconclusive; RORgamma inh: 2.8µM*; CtBP-E1A blk: -7; Gal4-VP16 FLuc: 14µM*

Results for Cc1csc(NC(=O)c2cccn2C)n1 ?
PKM2 act: -43%; Six1-Eya2 blk: -7; RORgamma inh: -15%; CtBP-E1A blk: -13; Gal4-VP16 FLuc: -19%

How did CCn1c(=O)c(C(=O)NCc2ccccc2Cl)c(O)c2ccccc21 do in these assays?
PKM2 act: 4%; Six1-Eya2 blk: 0; RORgamma inh: inconclusive; CtBP-E1A blk: 10; Gal4-VP16 FLuc: 20µM*

What do the screens show for `COc1ccc(CC(N)c2csc(Nc3cnccn3)n2)cc1` (stereo not drawn)?
Six1-Eya2 blk: inconclusive; CtBP-E1A blk: -75*

What do the screens show for `COc1ccc(CC(=O)Nc2nc(OCC(F)(F)F)cnc2-c2ccc(Cl)cc2Cl)cc1`?
Six1-Eya2 blk: 0; CtBP-E1A blk: 6

What do the screens show for `O=C(O)C1CCN(C(=O)CSc2nnc3ccccn23)CC1`?
Six1-Eya2 blk: 6; CtBP-E1A blk: 1

What do the screens show for `CC(=O)c1c(C)[nH]c(C(=O)Nc2cc(C)cc(C)c2)c1C`?
PKM2 act: 28%; Six1-Eya2 blk: -3; RORgamma inh: inconclusive; CtBP-E1A blk: 1; Gal4-VP16 FLuc: 4%

What do the screens show for `CC=Cc1cc(OC)c2c(c1)C(C)C(c1ccc(O)c(OC)c1)O2` (stereo not drawn)?
Six1-Eya2 blk: -19; CtBP-E1A blk: -12

What do the screens show for `COc1cccc(OCC(=O)Nc2ccccc2C(=O)Nc2ccc(C(=O)O)cc2)c1`?
PKM2 act: 4%; Six1-Eya2 blk: 15; RORgamma inh: -1%; CtBP-E1A blk: 0; Gal4-VP16 FLuc: 4%

Results for CCc1nnc(NC(=O)CSc2nnc(-c3ccccc3NC(=O)c3ccccc3)o2)s1 ?
PKM2 act: 3%; Six1-Eya2 blk: -15; RORgamma inh: 2.2µM*; CtBP-E1A blk: -27; Gal4-VP16 FLuc: 3.5µM*

Results for O=C1[C@@H]2[C@H](C(=O)N1CC(O)COCc1ccccc1)C1C=C[C@H]2C1 (stereo partly drawn) ?
Six1-Eya2 blk: 5; CtBP-E1A blk: 0

How did Cc1cccc(NC(=S)NCCc2ccccn2)c1 do in these assays?
PKM2 act: 11%; Six1-Eya2 blk: 4; RORgamma inh: inconclusive; CtBP-E1A blk: -2; Gal4-VP16 FLuc: inconclusive

How did Brc1ccc(-c2noc(-c3ccccn3)n2)o1 do in these assays?
Six1-Eya2 blk: -3; RORgamma inh: inconclusive; CtBP-E1A blk: -4; Gal4-VP16 FLuc: inconclusive

How did O=C(NCc1ccccc1)c1ccc2c(c1)OCCO2 do in these assays?
PKM2 act: 0%; Six1-Eya2 blk: 6; RORgamma inh: inconclusive; CtBP-E1A blk: 8; Gal4-VP16 FLuc: 4%

What do the screens show for `COc1ccccc1N(CC(=O)Nc1ccccc1C)S(C)(=O)=O`?
PKM2 act: 7%; Six1-Eya2 blk: -8; RORgamma inh: -8%; CtBP-E1A blk: -11; Gal4-VP16 FLuc: -2%

Results for O=C(NCc1ccccn1)C(=O)Nc1nc(-c2ccccc2)cs1 ?
PKM2 act: -3%; Six1-Eya2 blk: 21; RORgamma inh: 10µM*; CtBP-E1A blk: 39; Gal4-VP16 FLuc: inconclusive

What do the screens show for `C=C(C)C1CC=C(C)/C(=N/NC(=O)COc2ccc(C)cc2)C1` (stereo not drawn)?
PKM2 act: 3%; Six1-Eya2 blk: 7; RORgamma inh: inconclusive; CtBP-E1A blk: 0; Gal4-VP16 FLuc: -24%

How did O=C(COc1ccc2c(-c3ccccc3)cc(=O)oc2c1)Nc1ccc(CCO)cc1 do in these assays?
PKM2 act: 9%[0.46 µM]; Six1-Eya2 blk: -1; RORgamma inh: 13%; Gal4-VP16 FLuc: inconclusive

How did CC(=O)c1c(C)[nH]c(C(=O)Nc2ccc(C)cn2)c1C do in these assays?
PKM2 act: 1%; Six1-Eya2 blk: -1; RORgamma inh: 2µM*; CtBP-E1A blk: -5; Gal4-VP16 FLuc: inconclusive

Results for Cc1nc(NS(=O)(=O)c2ccccc2)sc1C(=O)NNS(=O)(=O)c1ccccc1 ?
PKM2 act: -1%; Six1-Eya2 blk: 7; RORgamma inh: -13%; CtBP-E1A blk: -1; Gal4-VP16 FLuc: -8%

Results for COc1ccccc1NC(=S)NCCc1ccccc1 ?
PKM2 act: -15%; Six1-Eya2 blk: -5; RORgamma inh: 6.3µM*; CtBP-E1A blk: 1; Gal4-VP16 FLuc: inconclusive

What do the screens show for `Cc1cc(C)nc(-n2nc(C)c(Sc3ccc(F)cc3)c2N)n1`?
PKM2 act: 6%; Six1-Eya2 blk: -2; RORgamma inh: 2.2µM*; CtBP-E1A blk: 3; Gal4-VP16 FLuc: 4µM*

What do the screens show for `O=C(N/N=C/C(Cl)=C/c1ccc([N+](=O)[O-])cc1)C(=O)Nc1ccccc1C(=O)O`?
PKM2 act: inconclusive; Six1-Eya2 blk: -25; RORgamma inh: 49%; CtBP-E1A blk: -92*; Gal4-VP16 FLuc: inconclusive

How did N#CCCn1c(=S)[nH]c2ccccc21 do in these assays?
PKM2 act: 1%; Six1-Eya2 blk: 2; RORgamma inh: 14%; CtBP-E1A blk: -7; Gal4-VP16 FLuc: 5%

Results for CCn1c(-c2cc(-c3cc(OC)ccc3OC)nc3ccccc23)n[nH]c1=S ?
PKM2 act: -6%; Six1-Eya2 blk: 0; RORgamma inh: 8.9µM*; CtBP-E1A blk: -5; Gal4-VP16 FLuc: -17%

How did O=C(CCn1cnc(-c2ccccc2)c1-c1ccccc1)N/N=C/c1ccccc1O do in these assays?
PKM2 act: -3%; Six1-Eya2 blk: -19; RORgamma inh: inconclusive; CtBP-E1A blk: -29; Gal4-VP16 FLuc: 2.8µM*

Results for O=C(N/N=C/c1ccccc1F)c1cc2c(ccc3ccccc32)o1 ?
Six1-Eya2 blk: 4; RORgamma inh: inconclusive; CtBP-E1A blk: 6; Gal4-VP16 FLuc: inconclusive
